# Screen size: about 310,000 compounds; about 17,000 (5.5%) were called active. A call without a number means that no potency is given here. Roughly 11% stayed inconclusive and do not appear here. Calls follow the shape of the dose curve; as a rule, active = well fitted inhibition curve with a large enough effect; inconclusive = small, poorly fitted or top-dose-only effect, or effect the other way; inactive = no such curve, though single readings can be large or run the other way. Many of the other results were omitted from the sample, so actives are more common in it than they were.
# Biological target: Nuclear receptor ROR-gamma (Mus musculus) (UniProt P51450)
# Experiment: qHTS for inhibitors of ROR gamma transcriptional activity; also: nearly all actives have a fitted effect of over 60% in size
# Settings: Drosophila S2 Gal4-RORgamma UAS-luciferase reporter, 20 h; series mostly up to 53.6 µM
# How it was run: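 Drosophila Schneider cells stably carrying a metallothionein-driven Gal4 DBD–ROR gamma fusion and a UAS-Photinus luciferase reporter were exposed to compound for 1 hr, then induced with copper sulfate (700 uM final) for 20 hr at ambient temperature before luminescence reading.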
# Potency is read from the fitted curve at half-maximal effect.
# Nuclear receptor ROR-gamma (Mus musculus), sequence (P51450 whole entry, looked up): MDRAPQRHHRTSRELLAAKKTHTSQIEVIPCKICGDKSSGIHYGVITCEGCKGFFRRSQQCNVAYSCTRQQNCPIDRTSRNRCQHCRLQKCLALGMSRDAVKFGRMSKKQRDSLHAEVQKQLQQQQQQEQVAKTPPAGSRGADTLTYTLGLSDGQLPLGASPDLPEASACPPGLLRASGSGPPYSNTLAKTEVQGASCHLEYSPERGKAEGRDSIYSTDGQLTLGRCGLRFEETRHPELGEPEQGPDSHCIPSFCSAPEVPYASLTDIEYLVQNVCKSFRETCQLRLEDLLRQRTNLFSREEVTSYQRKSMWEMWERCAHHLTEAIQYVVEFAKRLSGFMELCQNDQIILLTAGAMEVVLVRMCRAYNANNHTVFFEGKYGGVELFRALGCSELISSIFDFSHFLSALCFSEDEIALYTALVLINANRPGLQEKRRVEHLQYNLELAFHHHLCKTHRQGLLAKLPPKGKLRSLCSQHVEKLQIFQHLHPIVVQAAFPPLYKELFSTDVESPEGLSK
row,Compound,Potency
1,CNC(=O)N1c2ccccc2C=Cc2ccccc21,inactive
2,Cc1cccc(N2CCN(c3ccc(NC(=O)/C=C\C(=O)O)cc3)CC2)c1,inactive
3,CCC(=O)Nc1ccc(S(=O)(=O)Nc2c(NC)c3ccccc3oc2=O)cc1,inactive
4,COc1cccc(CNC(=O)c2n[nH]c3ccccc23)c1,inactive
5,COc1ccccc1NC(=O)/C=C/C(=O)O,inactive
6,Cc1ccc(NC(=O)Cn2nnc(C(=O)NCc3ccco3)c2N)c(C)c1,inactive
7,Cc1c(NC(=O)Nc2cccc([N+](=O)[O-])c2)c(=O)n(-c2ccccc2)n1C,inactive
8,Oc1ccc(-n2nnnc2SCc2c(F)cccc2Cl)cc1,inactive
9,CCCCc1ccc(NC(=S)N2CCCC(CO)C2)cc1 (stereo not given),15.8 µM (active)
10,Cc1ccc(C)c(NC(=S)NNC(=O)c2csc(C)c2)c1,3.55 µM (active)
11,CC(C)[C@@H](C(=O)O)N(Cc1cccc(CN([C@H](C(=O)O)C(C)C)S(C)(=O)=O)c1)S(C)(=O)=O,inactive
12,CC(=O)N1CCOc2ccc(S(=O)(=O)N3CCC(C(=O)Nc4ccccc4F)CC3)cc21,inactive
13,CC1(C)OC2CC3C4CCC5=CC(=O)CCC5(C)C4(F)C(O)CC3(C)[C@]2(C(=O)CCl)O1 (stereo not given in full),10 µM (active)
14,Cc1cc(F)ccc1NC(=S)NCCc1ccccc1,5.62 µM (active)
15,Cc1cc(NC(=O)CSc2nnnn2-c2ccc(F)cc2)no1,inactive
16,CC(C)C(NS(=O)(=O)c1cccs1)C(=O)Nc1nc(C(C)(C)C)cs1 (stereo not given),11.2 µM (active)
17,CCOC(=O)c1cccc(NS(=O)(=O)c2c(C(=O)N3CCCCCC3)c(C)n(C)c2C)c1,inactive
18,Cc1cc(C)cc(N(CC(=O)NC2CCCC2)C(=O)CCC(=O)Nc2nccs2)c1,inactive
19,O=C(NCCc1ccccc1)C1CC1,inactive
20,Cc1ccc(C2NC(=S)NC3=C2N2CCC3CC2)cc1 (stereo not given),11.2 µM (active)
21,CCn1nc(NC(=O)c2ccco2)c2cc3ccc(C)cc3nc21,inactive
22,O=C(Cc1ccc([N+](=O)[O-])cc1)Nc1ccc(C(=O)N2CCOCC2)cc1,inactive
23,CCOC(=O)c1[nH]cnc1C(=O)Nc1ccccc1C,12.6 µM (active)
24,CCOc1ccccc1-c1cc(C(=O)N2CCOCC2)c2ccccc2n1,inactive
25,O=C(NCCOc1cccnc1)c1ccc(OC2CCN(Cc3ccccn3)CC2)cc1,inactive
26,COc1ccc(N(CC(=O)Nc2ccc(F)c(F)c2)S(=O)(=O)c2c(C)[nH]c(=O)[nH]c2=O)cc1,inactive
27,CC(=O)Oc1cccc(C(=O)Nc2ccccc2NC(=O)c2cccc(OC(C)=O)c2)c1,inactive
28,CCCCNC(=O)c1cn(CC)c2cc(N3CCN(C(=O)c4ccco4)CC3)c(F)cc2c1=O,inactive

row,Compound,Potency
1,CCc1ccc(NC(=O)CSc2nc3ccccc3c(=O)n2CCN2CCOCC2)cc1,inactive
2,COc1ccccc1C(=O)N/C(=C/c1ccc2c(c1)OCO2)C(=O)Nc1cccc(C(=O)O)c1,inactive
3,CC1CCCCC1NC(=O)/C(C#N)=C/C=C/c1ccccc1[N+](=O)[O-] (stereo not given),8.91 µM (active)
4,Cc1ccc2[nH]c(=O)c(CN(C)S(=O)(=O)c3cccc4nonc34)cc2c1,inactive
5,COc1c(C)cccc1C(=O)Nc1cc(Cl)ccc1N1CCOCC1,inactive
6,Cc1cccc(NC(=O)CCN2CC(C)CC(C)C2)c1 (stereo not given),inactive
7,COCCNC(=O)C(c1ccc(C)cc1)N(C(=O)CCC(=O)Nc1ccccn1)c1cccc(C)c1 (stereo not given),inactive
8,CC(NC(=O)C(=O)NN=C1CCC(C(C)(C)C)CC1)c1ccccc1 (stereo not given),inactive
9,CCN(CC)CCn1c(/N=C/c2cc(Br)ccc2O)nc2ccccc21,3.98 µM (active)
10,CCOc1ccc(-n2c(SCC(=O)OC)nc3sc4c(c3c2=O)CCN(C)C4)cc1,inactive
11,CCOC(=O)c1ccc2[nH]c3c(c2c1)CCCC3NC=O (stereo not given),inactive
12,CC1CC(=O)Nc2ccccc2N1S(=O)(=O)c1cccs1 (stereo not given),inactive
13,Cc1ccc(-c2c3c(=O)n(C)c(=O)n(C)c3cn2-n2cnnc2)cc1,15.8 µM (active)
14,O=C(Cc1ccccc1)N1CCN(S(=O)(=O)c2ccc([N+](=O)[O-])cc2)CC1,inactive
15,C=CCn1c(=S)sc2c(=O)[nH]c(C)nc21,inactive
16,Cc1cc(Cl)ccc1NC(=S)NCCCN1CCCC1=O,inactive
17,COC(=O)c1cc(S(=O)(=O)NCC2CCN(Cc3ccc(Cl)cc3)CC2)cn1C,inactive
18,CN(Cc1cccnc1)C(=O)c1cc(COc2ccc3ncccc3c2)on1,4.47 µM (active)
19,O=C(NCCCc1ccccc1)C(=O)c1c[nH]c2ccccc12,inactive
20,CSCCC(NS(=O)(=O)c1ccccc1F)C(=O)N1CC=C(c2ccccc2)CC1 (stereo not given),inactive
21,COc1ccccc1-c1nnc(SCC(=O)Nc2ccccc2)o1,inactive
22,N#Cc1cccc(-c2nc3cnc(N4CCNCC4)nc3n(C3CC3)c2=O)c1,12.6 µM (active)
23,CN(c1ccccc1)S(=O)(=O)c1ccc(C(=O)NCCc2ccccc2)cc1,inactive
24,O=C(CCS(=O)(=O)c1ccc2c(c1)NC(=O)CS2)NCc1ccccc1Cl,inactive
25,CCC(=O)Nc1ccc(C(=O)Nc2ccc3c(c2)C(=O)N(CC2CCCO2)C3=O)cc1 (stereo not given),inactive
26,Cc1ccc(OCC(=O)Nc2ccccc2C(=O)NC2CC2)cc1C,inactive
27,O=C(CSc1nc2ccccc2s1)Nc1ccc(C(=O)O)cc1,inactive
